High-throughput results as filed in PubChem.
Pf growth 96h: P. falciparum growth inhibition at 96 hour, primary screen for plastid delayed-death inhibitors; Potency, µM (top dose mostly 28.7 µM), usual class: inhibitors; P. falciparum luciferase reporter growth, 96 h; actives 6.9% (n = 320,000)
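Delayed-death screen, second-generation endpoint: infected erythrocytes, 2% hematocrit, 0.05% parasitemia final; 96 hours at 37 C, 5% CO2; luciferase detection reagent; luminescence decrease equals reduced growth.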
Shiga toxin inh: Shiga toxin inhibition | Vero cells, Shiga toxin protein synthesis inhibition reporter | inhibition, % at 38.7 µM | actives 9.2% (n = 290,000); in the data active means inhibition mostly above about 28%, no sharp cut-off; inactive means mostly below about 43%
AMA1 RON2 block: AMA1-RON2 (P. falciparum) interaction inhibition; AlphaScreen AMA1-biotinylated RON2 peptide binding; Potency, µM (titrated, usually from 58.2 µM), actives largely listed as inhibitors; actives 0.2% (n = 360,000); AID 720542; further: nearly all actives have a fitted effect of over 45% in size
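AMA1 (3D7) with his tag at 25 nM final met compounds first, then biotinylated RON2 peptide at 25 nM; detection used donor plus acceptor beads, 10 µg/mL apiece, read by AlphaScreen after 30 min at room temperature.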
HCV inhibitor: blocks hepatitis C virus | Huh7.5.1 HCVcc-Cre infection, luciferase reporter, 44 h | Potency, µM (highest dose often 41.8 µM), most hits filed as inhibitors | actives 3.4% (n = 340,000) | AID 651820
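Compounds are dispensed onto cells plated 4 h earlier at 1,000 per well, with HCVcc-Cre virus (about 0.5 moi) added next. Following 44 h of culture, luminescent signal is measured for 15 sec after 15 min with substrate at room temperature.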
Pf growth 48h: inhibits P. falciparum growth in the first generation, 48 h; P. falciparum luciferase growth in erythrocytes, 48 h; Potency, µM (titrated, usually from 28.7 µM), actives largely listed as inhibitors; actives 5.9% (n = 310,000); AID 504832
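Luminescence readout; reporter = integrated firefly luciferase in P. falciparum. RBC culture at 2% hematocrit, 0.1% parasitemia final, 37 C/5% CO2; decreased signal taken as growth inhibition.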
CHX counter: counter-screen for Shiga toxin inhibitors: cycloheximide protein synthesis inhibition; cell reporter, cycloheximide protein synthesis inhibition counterscreen; max response, %; actives 12% (n = 300,000); in the data active means max response mostly above about 13%, no sharp cut-off; inactive means mostly below about 14%; further: read at 38.3 µM for the half of the compounds with a filed dose
Of the large screens only hits and unclear results are named; the others gave an inactive call. Hits are enriched below; roughly 21% of the tested compounds scored in any of these assays. Unless noted, the call rests on the fitted dose curve; in most records, active means well fitted curve in the direction sought with a large enough effect; inconclusive means small, poorly fitted or top-dose-only effect, or another doubt; inactive means no such curve, though single readings can be large; an effect the other way counts as inactive or inconclusive.

COc1cc(OC)c(OC)cc1CNC(=O)CCN1C(=O)c2cccc([N+](=O)[O-])c2C1=O	none
Cc1ccc(CNC(=O)C2CCCN(c3cnccn3)C2)cc1 (stereo not drawn)	Pf growth 96h inconclusive
N#C/C(=N\Nc1ccccc1)C(=N)N1CCOCC1	Shiga toxin inh 41, CHX counter 30
NS(=O)(=O)c1ccc(N=Nc2c(-c3ccccc3)[nH]n(-c3nc(-c4ccccc4)cs3)c2=O)cc1	HCV inhibitor 6.31µM
O=c1[nH][nH]c(=O)c(Cl)c1Cl	none (no result: Pf growth 96h, Shiga toxin inh, Pf growth 48h, CHX counter)
O=c1[nH]nc(Cc2ccc3ccccc3n2)c2ccccc12	Shiga toxin inh 35.8, HCV inhibitor inconclusive, CHX counter 28.3
COc1ccc(CCC(=O)OCC(=O)NCc2ccccc2)cc1	none (no result: Shiga toxin inh, CHX counter)
COc1cccc(C2CC(c3cccs3)=NN2C(=O)CSc2nc3ccccc3s2)c1OC (stereo not drawn)	Pf growth 96h 7.38µM, HCV inhibitor inconclusive, Pf growth 48h inconclusive
COc1ccc(Br)cc1[C@H]1[C@@H]2C=CCC[C@@]2(C)C(=O)N1Cc1ccccc1	Pf growth 96h 12µM, Pf growth 48h inconclusive
CN(C(=O)Nc1ccccc1)C1CCS(=O)(=O)C1 (stereo not drawn)	Pf growth 96h 2.33µM
COc1ccc(-c2csc(N(CCCN(C)C)C(=O)c3ccc(OC)c(OC)c3)n2)cc1	none (no result: Pf growth 96h, Shiga toxin inh, HCV inhibitor, Pf growth 48h, CHX counter)
O=c1c(-c2ccco2)nc2ccccc2n1C(c1ccccc1)c1nc2ccccc2[nH]1 (stereo not drawn)	none (no result: Pf growth 96h, Shiga toxin inh, HCV inhibitor, Pf growth 48h, CHX counter)
CCOC(=O)c1ccc2c(c1)n(CC)c(/C=C/N(C)c1ccccc1)[n+]2CC	HCV inhibitor inconclusive, Pf growth 48h 1.2µM
COc1ccc2c(c1)nc(-c1cccc(Br)c1)c(=O)n2C(c1ccccn1)c1nc2ccccc2[nH]1 (stereo not drawn)	none (no result: Pf growth 96h, Shiga toxin inh, HCV inhibitor, Pf growth 48h, CHX counter)
COc1ccccc1C(=O)O/N=C(\N)c1ccccc1Cl	Shiga toxin inh 118.8, CHX counter 54.7
O=[N+]([O-])c1cc(Cl)c(Cl)c(Cl)c1Cl	Pf growth 96h inconclusive (no result: Shiga toxin inh, CHX counter)
O=C(CSc1ccccc1)Nc1ccncc1	HCV inhibitor inconclusive, CHX counter 12
CCNc1nc(N)nc(Oc2ccc(C(=O)OC)cc2)n1	Pf growth 96h 0.26µM, Shiga toxin inh 74, HCV inhibitor inconclusive, CHX counter 26
CC12CCC(=O)N1C(C(=O)Nc1cc(Cl)ccc1N1CCOCC1)CS2 (stereo not drawn)	Pf growth 96h inconclusive, Pf growth 48h inconclusive
COCCn1c(C)cc(/C=C2/NC(=O)N(c3ccc(Cl)cc3)C2=O)c1C	Pf growth 96h inconclusive, Pf growth 48h inconclusive, CHX counter 55
COc1ccc(OC)c(CN2C(=O)CSCC2(C)C(=O)NC(C)C)c1 (stereo not drawn)	none (no result: Pf growth 96h, Shiga toxin inh, HCV inhibitor, Pf growth 48h, CHX counter)
Cc1sc2nc(-c3cccs3)oc(=O)c2c1C	Shiga toxin inh 136, CHX counter 43
Cc1cccc(N2CCN(C(=O)C3CC(=O)N(C4CCCC4)C3)CC2)c1C (stereo not drawn)	Pf growth 96h inconclusive, HCV inhibitor inconclusive
CN(C)CCNC(=O)/C(=C/c1ccc(-c2ccc(Cl)cc2)o1)NC(=O)c1ccccc1	HCV inhibitor 10µM, Pf growth 48h 13.1µM
Cc1cc(C)cc(NC(=O)c2cccn2-c2ncc(C(F)(F)F)cc2Cl)c1	Pf growth 96h 13µM, Pf growth 48h inconclusive
C/C(=N\NC(=O)c1ccccc1O)c1ccc(NC(=O)c2ccccc2)cc1	Shiga toxin inh 69, CHX counter 38
COc1nc2c(c(-c3cc(Br)cs3)c1C#N)Cc1ccccc1-2	none
c1ccc(N2CCN(c3nc4ccccc4n4cnnc34)CC2)cc1	Pf growth 96h 4.15µM (no result: Pf growth 48h)
CN(C)CCN[C@H]1CCC2C3CC=C4C[C@@H](O)CC[C@]4(C)C3CC[C@@]21C (stereo partly drawn)	HCV inhibitor inconclusive (no result: Pf growth 96h, Shiga toxin inh, Pf growth 48h, CHX counter)
CC1CCN(S(=O)(=O)c2ccc(N/N=C(/C#N)C(N)=O)cc2)CC1	Pf growth 96h inconclusive
CC(C)c1cc(C(=O)Nc2cc(Br)ccc2O)no1	Shiga toxin inh 120, Pf growth 48h inconclusive, CHX counter 36 (no result: Pf growth 96h)
O=C(Nc1ccccc1N1CCCCC1)c1ccc(Cl)c([N+](=O)[O-])c1	AMA1 RON2 block inconclusive, HCV inhibitor 13µM
CCN(CC)CC#CC(O)(c1ccccc1)c1ccccc1	none
Cc1cc(C)n2nc(S(=O)(=O)NC(C)(C)C)nc2n1	none
O=C(O)c1ccc(N/N=C/c2cc(Br)cs2)cc1	CHX counter 25
COCCCN(C(C)=O)c1nc(-c2ccccc2)cs1	Pf growth 96h inconclusive, Shiga toxin inh 81, AMA1 RON2 block inconclusive, HCV inhibitor 13µM, CHX counter 39
CN1CCN(c2ccc(Cl)cc2N)CC1	CHX counter 11
COc1cccc(NC(=O)C(=O)NCCC2CCCCN2S(=O)(=O)c2cccs2)c1 (stereo not drawn)	HCV inhibitor inconclusive (no result: Shiga toxin inh, CHX counter)
